Screening results as filed in PubChem.
D2 ag-1 – D2 dopamine receptor (human) agonism. HEK293 T-REx D2 cells, calcium flux agonist mode. activation, % at 2 µM. hit rate 0.53% among 340,000;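 active = activation over 3 SD above normal in the single-dose calcium agonist read, cut at about 30% in these data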; also: 0% is about no effect
Target sequence (P14416 whole entry, looked up): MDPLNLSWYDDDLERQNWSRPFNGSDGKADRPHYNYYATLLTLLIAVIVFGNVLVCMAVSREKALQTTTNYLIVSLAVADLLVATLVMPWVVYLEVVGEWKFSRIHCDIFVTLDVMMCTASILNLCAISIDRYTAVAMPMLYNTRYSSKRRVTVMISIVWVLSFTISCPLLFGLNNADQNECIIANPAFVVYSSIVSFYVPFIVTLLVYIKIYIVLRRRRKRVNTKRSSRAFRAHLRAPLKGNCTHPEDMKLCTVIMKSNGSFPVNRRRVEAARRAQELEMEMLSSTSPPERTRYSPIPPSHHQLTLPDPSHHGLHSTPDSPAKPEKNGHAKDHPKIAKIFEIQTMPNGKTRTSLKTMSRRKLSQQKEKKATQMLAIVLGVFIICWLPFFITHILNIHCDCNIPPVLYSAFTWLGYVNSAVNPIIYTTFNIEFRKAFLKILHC
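Tetracycline-induced HEK293 T-REx cells with force-coupled D2 receptor, plated overnight at 30 C, loaded with no-wash calcium dye. After a 10 s baseline, compound was pin-added and calcium flux read kinetically for 180 s; calcium rises flagged agonists.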
D2 antagonist – D2 dopamine receptor (human) antagonism | P14416 | HEK293 TREx D2 cells, calcium flux, dopamine EC80 | inhibition, % at 10 µM | hit rate 2% among 340,000 | AID 485344; in the data active = inhibition above about 30%; inactive = below that, where a call was filed; also: 0% is about no effect
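Calcium mobilization kinetics were recorded at 1 s intervals in tetracycline-induced HEK293 T-REx D2 cells, first for 180 s after compound addition and then 180 s after EC80 dopamine.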
D2 ag-2 – agonists of human D2 dopamine receptor (beta-arrestin) | hit rate 0.084% among 360,000 | DiscoveRx PathHunter D2 beta-arrestin, luminescence, 90 min; 100% = 57 uM dopamine signal | activation, % (concentration not given with the values) | P14416; in the data active = activation above about 40%; inconclusive = between about 15% and that limit
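Agonist mode: compounds alone added to overnight-plated D2 PathHunter cells for 90 min at 37 C, with 57 uM final dopamine (EC100) defining full response. Beta-arrestin recruitment detected by chemiluminescent reagent, read after 1 h at ambient temperature.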
D2 PAM-1 – D2 dopamine receptor (human) potentiation | P14416 | HEK293 T-REx D2, calcium flux, EC20 dopamine potentiation | potentiation, % at 10 µM | hit rate 0.34% among 340,000 | AID 485347;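 active = potentiation over 3 SD above the plate norm, cut at about 30% in these data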; also: 0% is about no effect
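Using a no-wash calcium dye in inducible, force-coupled HEK293 Trex cells expressing D2, we tracked fluorescence each second for 180 s after compound, then for 180 s after EC20 dopamine to detect augmented signalling.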
LDHA inh – inhibitors of human lactate dehydrogenase A; P00338; purified LDHA, NADH/diaphorase-resazurin fluorescence; stronger effect = lower value; activity change, % (values are at about 110 or 230 µM); hit rate 0.15% among 480,000; AID 1347041; in the data active = activity change below about -30%; inconclusive = mostly about -25% to -30%;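 also: plate controls were DMSO wells for no effect and wells without enzyme for full effect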
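Human LDH5 at 2 nM final in Tris HCl pH 7.4 with 0.06 mM NADH and 0.2 mM pyruvate, reacted 5 minutes at room temperature. Remaining NADH coupled via diaphorase/resazurin; resorufin fluorescence read at 0 and 20 minutes, normalized to enzyme-free and DMSO wells.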
D2 PAM-2 – positive allosteric modulators of human D2 dopamine receptor; P14416; DiscoveRx D2 beta-arrestin cells, luminescence, 90 min; 100% = 57 uM dopamine signal; potentiation, % (test concentration not listed); hit rate 0.23% among 360,000; AID 624464; in the data active = potentiation above about 50%; inconclusive = mostly about 30% to 49%
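PathHunter D2 cells, attached overnight at 37 deg C, received compound in DMSO plus dopamine at EC20 (50 nM final) for 90 min at 37 deg C. Beta-arrestin recruitment was read as luminescence after 1 h with detection reagent at ambient temperature.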
* marks the source's active call; other numbers are inactive results; ? = inconclusive; . = not tested or not shown; ! = a repeat was not active. Shown are actives, neighbours in structure and some others; about 2.1% of the full set was active somewhere.

SMILES	D2 ag-1	D2 antagonist	D2 ag-2	D2 PAM-1	LDHA inh	D2 PAM-2
CCOc1ccc(S(=O)(=O)N2CCN(S(=O)(=O)c3ccc(C(C)=O)cc3)CC2)cc1	-0.2	35.7*	-6.2	7.6	-7.0	-1.9
O=C(Cc1ccccc1)NC1CCN(c2ccc(S(=O)(=O)C(F)(F)F)cc2)CC1	.	.	.	.	2.6	.
CC(=O)Nc1sc(N/N=C\c2ccccc2F)nc1-c1cccs1	0.5	-1.4	?	-1.4	-4.0	63.9*
O=C(O)CCC(=O)N1CCc2cc(S(=O)(=O)N3CCC(Cc4ccccc4)CC3)ccc21	1.0	34.0*	-4.2	0.8	-16.3	-4.2
COCCCNCc1c2ccccc2c(Cl)c2ccccc12	.	.	.	.	-8.0	.
O=C(Cn1ccc(C(F)(F)F)n1)N=Nc1c(O)[nH]c2ccc(Br)cc12	1.1	-9.6	-14.3	42.4*	-4.1	-6.5
CCCCn1c2ccc(F)cc2c2nnc(SCCN3CCOCC3)nc21	-0.5	8.0	4.6	-4.2	-1.3	-11.7
CCSc1ccc2c(c1)N(CCCN1CCN(C)CC1)c1ccccc1S2	0.9	82.6*	-5.7	-23.4	-1.9	-37.3
CCC(C(=O)OCC(=O)Nc1c(C)nn(-c2ccccc2)c1C)c1ccccc1 (stereo not given)	-0.2	18.4	-0.4	3.3	-1.4	3.5
COCC(=O)Nc1nc2n(n1)C(c1ccc(OC)cc1)CC(c1ccc(OC)cc1)N2 (stereo not given)	0.8	11.3	-2.3	3.6	-7.4	-3.0
CC(C)COc1ccc(C(=O)Nc2cccc3ncccc23)cc1	.	.	.	.	-18.5	.
O=C(N/N=C/c1cccnc1)C1CC1	.	.	.	.	3.8	.
C=CCN1C(c2ccc(OCC)cc2)=CS/C1=C(\C#N)c1nnc2n1CCCCC2	0.5	11.5	5.2	45.3*	-5.2	8.6
CCN1CCC2(CC1)N=C(SCC(=O)Nc1ccc(F)c(Cl)c1)C(c1ccccc1)=N2	.	.	.	.	-4.0	.
COCCN1C(=O)C(=O)/C(=C(/O)c2ccc(OC)c(C)c2)C1c1ccc(OC)c(OC)c1 (stereo not given)	.	.	.	.	1.6	.
O=C1CCN2C=Nc3cccc4ccc1c2c34	47.4*	10.8	7.2	-6.3	14.1	20.6
Cc1ccc(NC(=O)N2CCN(c3cccc(Cl)c3)CC2)cc1C	.	.	.	.	1.4	.
CCOc1ccccc1C1CC(c2cccc(NS(C)(=O)=O)c2)=NN1C(=O)c1ccco1 (stereo not given)	.	.	.	.	6.4	.
CCCCNCCCOc1ccc(C)cc1Br	-0.3	8.6	7.3	-26.2	-19.1	-12.7
O=C(/C=C/c1ccccc1Cl)Nc1ccc2c(c1)C(=O)NC2=O	-0.1	-2.5	-2.4	0.8	-46.3*	-6.7
Cc1nc2cc(NC(C)C(=O)Nc3cc(Cl)ccc3Cl)ccc2o1 (stereo not given)	.	.	.	.	55.9	.
CNC(=O)CSc1nnc(COc2ccc([N+](=O)[O-])cc2)n1C	-0.9	75.9*	-1.9	.	0.9	0.9
Cc1ccc(C(=O)N/C(=C\c2sccc2C)C(=O)NCCCN2CCOCC2)cc1	0.1	31.3*	-3.0	-8.6	-2.5	-11.1
Cc1ccc(NC(=O)c2noc(C(C)C)c2[N+](=O)[O-])cc1	-1.0	50.8*	8.6	-29.1	-2.7	-10.7
CN(Cc1ccccc1)C(=O)CN1CCN(C(c2ccccc2)c2ccccc2)CC1	-2.0	50.6*	-8.2	-28.0	-1.2	-34.9
SMILES	D2 ag-1	D2 antagonist	D2 ag-2	D2 PAM-1	LDHA inh	D2 PAM-2
COCCCN1C(=O)C(O)=C(C(C)=O)C1c1cccc(F)c1 (stereo not given)	0.7	36.8*	-4.2	-4.0	-3.1	-13.3
NNc1ncnc2c1cnn2-c1ccccc1	0.0	30.7*	-4.2	6.5	-4.8	-7.0
O=C(NC1=C(Nc2ccc(Cl)cc2)C(=O)c2ccccc2C1=O)c1ccccc1	-1.4	7.1	11.7	0.7	28.4	51.2*
CCOC(=O)C1CCN(Cc2cccc(Oc3ccccc3)c2)CC1	.	.	?	.	-14.8	-22.4
COc1cccc(CNC(=O)CCC2CCCN(C(=O)c3cc(C)on3)C2)c1 (stereo not given)	0.2	14.9	-1.9	-1.8	-0.3	-4.4
O=S(=O)(c1ccc(NC(=S)N/N=C/c2ccc(Oc3ccccc3)cc2)cc1)N1CCOCC1	0.8	7.6	3.6	-11.6	-8.6	-4.7
O=C(CN1CCN(c2ccccc2F)CC1)Nc1ccc2c(c1)CCC2	-0.8	69.4*	3.9	-21.8	-7.0	-0.6
COc1ccc(-c2nc3c(s2)CN(C(C(=O)O)c2c[nH]c4cc(Br)ccc24)CC3)cc1 (stereo not given)	.	.	.	.	3.6	.
O=C(c1cccnc1)N1CCN(Cc2ccc3c(c2)OCO3)CC1	-0.2	-7.4	-1.9	-3.5	-15.4	-19.4
O=c1[nH]nc(CNc2ccc(O)cc2)c2ccccc12	0.6	-16.8	13.7	16.0	20.8	71.4*
COc1cccc(-n2cc(CN(C)C(=O)C3CCC(=O)N(C4CC4)C3)cn2)c1 (stereo not given)	.	.	-3.3	.	-11.1	-6.9
COCCNC(C(=O)Nc1ccc([N+](=O)[O-])cc1Br)c1ccccc1 (stereo not given)	0.2	2.7	1.9	-13.9	3.1	?
O=C(NCCN1CCc2ccccc2C1)c1ccc(Cl)cc1	.	.	.	.	-6.3	.
Cc1cccc(N2CCN(CCCNC(=O)c3ccc(NC(=O)C4=CSCCO4)cc3)CC2C)c1 (stereo not given)	16.1	36.3*	1.2	-28.2	0.2	4.1
Cn1nc(-c2ccc(Cl)cc2)c2cc(C(=O)NCCCN3CCCC3)sc21	0.2	33.0*	13.8	-26.2	-0.8	10.9
CN(c1ccc(F)cc1)S(=O)(=O)c1ccc(Cl)c(C(=O)NCC2CCCO2)c1 (stereo not given)	-0.2	5.8	-3.3	31.6*	-2.5	-2.0
COc1ccc(CNC(=O)CCNS(=O)(=O)c2cc(Br)cnc2N)cc1	0.0	-5.2	-2.5	45.7*	-4.7	-5.4
O=C(Nc1ccc2oc(-c3ccccc3)nc2c1)c1cc(-n2cnnc2)ccc1Cl	.	.	4.1	.	0.5	-0.5
C=CCOc1ccc(/C=C/C(=O)OCC(=O)NC2CCCCCCC2)cc1	0.6	42.6*	-2.7	-16.5	-7.1	-6.2
Cc1cc(C)c[n+](-c2nc3ccccc3nc2C(=C=[N-])C#N)c1	1.1	34.3*!	-2.1	-2.1	-3.0	-2.3
O=C(CSc1nnc(-c2ccccc2F)n1C1CC1)c1cc2ccccc2o1	.	.	.	.	-0.7	.
CCOC(=O)c1ccc(NC(=O)NCc2nc(-c3ccccc3)oc2C)cc1	.	.	.	.	10.2	.
CC1CCN(CCCOc2ccc(Cl)cc2Br)CC1	0.0	33.5*	-5.3	-26.1	-11.0	-29.4
COc1cccc(CC(=O)OC(C)C(=O)NCc2ccc3c(c2)OCO3)c1 (stereo not given)	0.0	55.1*	-3.8	-6.5	-7.4	3.4
COC1=CC(=Cc2c(N)n3nc(CC(=O)N4CCOCC4)sc3nc2=O)C=C(OC)C1=O	.	.	-3.0	.	19.3	-4.3
NC(=O)c1ccsc1NC(=O)CN1C(=O)NC2(CCCCC2)C1=O	0.4	-3.8	1.8	-6.6	-5.4	-1.9
